# In PubChem BioAssay (Tox21):
# A number with no mark means an inactive call. Records with an inconclusive call do not appear. A call without a number means that no potency is given here. Active and inactive are the calls of the source. Unless noted, calls follow the shape of the full dose curve.
# Assays:
# [1] = Nuclear factor erythroid 2-related factor 2/antioxidant responsive element (Nrf2/ARE) small molecule agonists: qHTS cell viability counter screen in human keratinocytes (AID 1919968; active = well fitted curve in the direction sought with a large enough effect in the repeat runs; an effect the other way counts as inactive or inconclusive; also: nearly all actives have a fitted effect of over 55% in size)
# Procedure, shortened: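 Measured as CellTiter-Fluor fluorescence, this readout tracks cytotoxicity in the same wells as the ARE-luciferase screen. HaCaT reporter cells (1,500/well) received compounds after a 5 h pre-incubation and were exposed for 23 h.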
# [2] = Nuclear factor erythroid 2-related factor 2/antioxidant responsive element (Nrf2/ARE) small molecule agonists: luciferase reporter gene qHTS assay in human keratinocytes (AID 1919969); also: nearly all actives have a fitted effect of over 35% in size; also: potency is read from the fitted curve at half-maximal effect
# [3] = biological target: Gonadotropin-releasing hormone receptor (Homo sapiens) (UniProt P30968); test: Human gonadotropin-releasing hormone receptor (GnRHR) small molecule agonists, calcium flux assay in GnRHR-HEK293 cells (AID 1920063); also: nearly all actives have a fitted effect of over 35% in size
# Procedure, shortened: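 Fluorescence kinetics (480 nm excitation, 540 nm emission; 3 min, 1 s steps) report calcium mobilisation in human GnRHR-HEK293 cells in agonist mode. Dye incubation: 1 h, 37 C.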
# [4] = biological target: KiSS-1 receptor (Homo sapiens) (UniProt Q969F8); test: Human kisspeptin (KISS1R) small molecule agonists, calcium flux assay in KISS1R-HEK293 cells (AID 1920064; active = well fitted curve in the direction sought with a large enough effect in the repeat runs; an effect the other way counts as inactive or inconclusive)
# Procedure, shortened: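 Measures KISS1R agonism through calcium-sensitive dye fluorescence in stably transfected HEK293 cells, read for 3 min after pin-tool compound delivery; 15-point titrations in triplicate.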
# [5] = G protein-coupled receptor (GPCR) small molecule agonists, calcium flux assay: HEK293 wild type cell line counter screen (AID 1920065)
# Procedure, shortened: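 Readout: fluorescence at 480 nm excitation/540 nm emission, sampled at 1 s intervals for 3 min. Cells had been cultured 18 h, then dye-loaded 1 h at 37 C before compound or ATP addition.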
# [6] = p53 small molecule agonists, cell-based qHTS assay with human liver microsomes (AID 1963577); also: potency is read from the fitted curve at half-maximal effect;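 as to activation: p53 response element beta-lactamase reporter cells with liver microsomes plus NADPH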
# Procedure, shortened: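 HLM-supplemented p53RE-bla reporter assay: 16 h compound exposure at 37 C, microsomes and NADPH each 0.5 mg/mL final, read by fluorescence intensity.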
# [7] = p53 small molecule agonists, cell-based qHTS assay with rat liver microsomes (AID 1963578)
# Procedure, shortened: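 Quantitative HTS of the Tox21 10K library: p53RE-bla cells, rat liver microsomes plus NADPH at 0.5 mg/mL final each, 16 h at 37 C, beta-lactamase fluorescence detection.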
# [8] = p53 small molecule agonists, cell-based qHTS assay with human liver microsomes: qHTS cell viability counter screen (AID 1963579); also: nearly all actives have a fitted effect of over 45% in size
# Procedure, shortened: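 Viability of p53RE-bla cells is measured as CellTiter-Glo luminescence following a 16 h, 37 C incubation with compound, liver microsomes from human donors and NADPH.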
# [9] = p53 small molecule agonists, cell-based qHTS assay with rat liver microsomes: qHTS cell viability counter screen (AID 1963580); also: nearly all actives have a fitted effect of over 45% in size
# Procedure, shortened: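 Viability is assessed in parallel with the p53 reporter read: HCT-116 p53RE-bla cells receive compounds plus rat microsomes and NADPH (0.5 mg/mL final apiece), incubate 16 h at 37 C, and then CellTiter-Glo luminescence is recorded.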
# [10] = p53 small molecule agonists, cell-based qHTS assay: qHTS cell viability counter screen (AID 1963581); also: nearly all actives have a fitted effect of over 45% in size
# Procedure, shortened: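 In the same plates used for the p53 bla reporter, HCT-116 cells given compounds for 16 h at 37 C received CellTiter-Glo; luminescence was recorded 30 min later at room temperature.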
# [11] = biological target: 5-hydroxytryptamine receptor 2A (Homo sapiens) (UniProt P28223); test: 5-hydroxytryptamine receptor 2A (HTR2A) small molecule antagonists, cell-based qHTS assay (AID 1963586); also: nearly all actives have a fitted effect of over 45% in size; also: potency is read from the fitted curve at half-maximal effect
# Procedure, shortened: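 Antagonist-mode intracellular calcium assay: DOI (4 nM) added after 5 min compound pre-incubation at room temperature to dye-loaded HTR2A-CHO cells. Fluorescence followed for 3 min, sampled every second.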
# [12] = biological target: 5-hydroxytryptamine receptor 2A (Homo sapiens) (UniProt P28223); test: 5-hydroxytryptamine receptor 2A (HTR2A) small molecule agonists, cell-based qHTS assay (AID 1963587); also: nearly all actives have a fitted effect of over 30% in size
# Procedure, shortened: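 CHO cells stably expressing human HTR2A, plated 18 h, loaded with calcium dye 1 h at 37 C. Agonist mode: compounds added and intracellular calcium fluorescence recorded kinetically for 2 min at 1 sec intervals.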
# [13] = biological target: Muscarinic acetylcholine receptor M1 (Homo sapiens) (UniProt P11229); test: Cholinergic receptor muscarinic 1 (CHRM1) small molecule antagonists, cell-based qHTS assay (AID 1963588); also: nearly all actives have a fitted effect of over 40% in size
# Procedure, shortened: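 CHRM1-CHO calcium-flux assay, antagonist mode. Cells were seeded 18 h, dye-loaded 1 h at 37 C and given compound for 5 min at RT, then acetylcholine was added at 50nM. FDSS fluorescence was read 3 min; 15 concentrations, three runs.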
# [14] = biological target: Muscarinic acetylcholine receptor M1 (Homo sapiens) (UniProt P11229); test: Cholinergic receptor muscarinic 1 (CHRM1) small molecule agonists, cell-based qHTS assay (AID 1963589); also: nearly all actives have a fitted effect of over 35% in size
# Procedure, shortened: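 Each compound was tested at 15 concentrations across three independent runs on dye-loaded CHO cells stably expressing human CHRM1, reading intracellular calcium fluorescence kinetically at 1 sec intervals.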
# [15] = cAMP Responsive Elements (CRE) small molecule agonists, cell-based qHTS assay (AID 1963590)
# Procedure, shortened: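 Cell line: CRE-bla HEK 293T; medium DMEM/10% dialyzed FBS/0.1 mM NEAA/1 mM pyruvate/25 mM HEPES; 3 h compound exposure; beta-lactamase FRET readout after 2 h substrate loading at RT.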
# [16] = biological target: Beta-2 adrenergic receptor (Homo sapiens) (UniProt P07550); test: Adrenergic beta2 receptor (ADRB2) small molecule antagonists, cell-based qHTS assay (AID 1963592); also: series mostly up to about 92 µM; nearly all actives have a fitted effect of over 50% in size
# Procedure, shortened: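 Cells (CHO, stable ADRB2 overexpression) incubated 18-20hr at 37C; compounds added from DMSO; agonist mix (1nM isoproterenol, 100uM IBMX, 25uM Ro-20-1724) added; 0.5hr RT; d2-cAMP and anti-cAMP-cryptate added; 1hr RT; 665/615 nm read.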
# [17] = biological target: D(2) dopamine receptor (Homo sapiens) (UniProt P14416); test: Dopamine D2 receptor (DRD2) small molecule agonists, cell-based qHTS assay (AID 1963594); also: nearly all actives have a fitted effect of over 35% in size
# Procedure, shortened: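 HEK293 cells stably expressing human DRD2, pre-treated with PDE inhibitor Ro20-1724 (0.1 mM final) and compound 10 min at room temperature, then stimulated with NKH477 (200nM […]) for 30 min. cAMP read by HTRF (665/620 nm).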
# [18] = biological target: D(2) dopamine receptor (Homo sapiens) (UniProt P14416); test: Dopamine D2 receptor (DRD2) small molecule antagonists, cell-based qHTS assay (AID 1963595; active = well fitted inhibition curve with a large enough effect in the signal ratio in the repeat runs, with a control signal flat; the % refers to the signal ratio)
# Procedure, shortened: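 Cells were plated and grown for 24 h at 37 °C. Ro20-1724 (0.1 mM final) went in first, then compound for 10 min. NKH477 (200 nM) with quinpirole (12 nM) followed for 30 min at RT, then HTRF detection reagents for 1 h.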
# [19] = p53 small molecule agonists, cell-based qHTS assay (AID 1963582; active = well fitted activation curve with a large enough effect in the signal ratio in the repeat runs, not every such curve was filed as active; the % refers to the signal ratio)
# Procedure, shortened: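 Compounds are pin-transferred in DMSO onto p53RE-bla cells and incubated 16 h at 37 C. The B/G FRET beta-lactamase substrate is then applied for 2 h at RT and fluorescence recorded.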
# [20] = cAMP Responsive Elements (CRE) small molecule antagonists, cell-based qHTS assay (AID 1963591; active = well fitted inhibition curve with a large enough effect in the signal ratio in the repeat runs, not every such curve was filed as active; the % refers to the signal ratio)
# Procedure, shortened: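 Inhibition of NKH477-driven (0.25 uM final) CRE-beta-lactamase signal in HEK293T cells, 3 h compound exposure at 37 °C, detected by FRET substrate fluorescence.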
# Chain of KiSS-1 receptor (Homo sapiens) (Q969F8 whole entry, looked up): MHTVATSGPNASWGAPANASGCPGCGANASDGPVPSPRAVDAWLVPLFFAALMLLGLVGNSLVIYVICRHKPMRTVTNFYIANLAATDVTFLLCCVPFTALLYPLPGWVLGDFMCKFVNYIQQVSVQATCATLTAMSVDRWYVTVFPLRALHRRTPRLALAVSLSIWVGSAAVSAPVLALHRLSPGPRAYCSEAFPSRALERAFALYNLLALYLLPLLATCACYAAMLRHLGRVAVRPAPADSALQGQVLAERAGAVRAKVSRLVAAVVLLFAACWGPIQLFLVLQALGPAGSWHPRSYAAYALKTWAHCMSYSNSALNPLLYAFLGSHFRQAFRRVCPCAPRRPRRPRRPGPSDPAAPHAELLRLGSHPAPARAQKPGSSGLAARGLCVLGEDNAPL
# Chain of 5-hydroxytryptamine receptor 2A (Homo sapiens) (P28223 whole entry, looked up): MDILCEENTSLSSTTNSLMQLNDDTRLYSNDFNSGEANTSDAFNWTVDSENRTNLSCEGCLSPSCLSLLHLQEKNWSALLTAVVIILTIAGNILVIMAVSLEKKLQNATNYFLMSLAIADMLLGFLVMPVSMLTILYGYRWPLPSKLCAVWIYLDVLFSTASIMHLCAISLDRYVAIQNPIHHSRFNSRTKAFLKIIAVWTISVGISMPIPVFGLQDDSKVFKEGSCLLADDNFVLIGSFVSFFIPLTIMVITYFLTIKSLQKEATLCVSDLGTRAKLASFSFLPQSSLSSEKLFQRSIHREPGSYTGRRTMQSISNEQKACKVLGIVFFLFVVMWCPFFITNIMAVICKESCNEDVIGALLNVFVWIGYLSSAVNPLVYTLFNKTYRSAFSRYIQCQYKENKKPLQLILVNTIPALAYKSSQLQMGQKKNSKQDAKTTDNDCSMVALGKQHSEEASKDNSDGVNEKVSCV
# Chain of Gonadotropin-releasing hormone receptor (Homo sapiens) (P30968 whole entry, looked up): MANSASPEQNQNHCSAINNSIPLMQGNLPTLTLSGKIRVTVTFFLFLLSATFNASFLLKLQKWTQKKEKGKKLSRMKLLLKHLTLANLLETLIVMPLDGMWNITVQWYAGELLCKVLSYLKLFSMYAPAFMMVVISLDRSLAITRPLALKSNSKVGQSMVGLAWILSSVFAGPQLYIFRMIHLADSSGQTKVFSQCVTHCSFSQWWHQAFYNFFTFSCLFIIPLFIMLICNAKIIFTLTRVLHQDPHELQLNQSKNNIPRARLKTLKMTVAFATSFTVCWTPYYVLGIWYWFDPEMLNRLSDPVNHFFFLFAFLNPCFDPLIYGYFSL
# Chain of Beta-2 adrenergic receptor (Homo sapiens) (P07550 whole entry, looked up): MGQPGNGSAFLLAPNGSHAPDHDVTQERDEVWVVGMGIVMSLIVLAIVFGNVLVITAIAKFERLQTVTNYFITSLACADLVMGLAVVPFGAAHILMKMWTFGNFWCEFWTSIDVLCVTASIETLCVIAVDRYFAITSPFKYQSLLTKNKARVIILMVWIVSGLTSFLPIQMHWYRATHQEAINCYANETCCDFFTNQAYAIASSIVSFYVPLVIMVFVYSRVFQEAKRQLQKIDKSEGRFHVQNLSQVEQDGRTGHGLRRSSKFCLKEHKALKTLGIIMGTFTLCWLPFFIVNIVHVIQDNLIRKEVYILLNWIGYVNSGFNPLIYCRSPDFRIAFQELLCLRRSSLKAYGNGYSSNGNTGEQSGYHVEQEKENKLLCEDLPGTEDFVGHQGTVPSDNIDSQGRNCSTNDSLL
# Chain of Muscarinic acetylcholine receptor M1 (Homo sapiens) (P11229 whole entry, looked up): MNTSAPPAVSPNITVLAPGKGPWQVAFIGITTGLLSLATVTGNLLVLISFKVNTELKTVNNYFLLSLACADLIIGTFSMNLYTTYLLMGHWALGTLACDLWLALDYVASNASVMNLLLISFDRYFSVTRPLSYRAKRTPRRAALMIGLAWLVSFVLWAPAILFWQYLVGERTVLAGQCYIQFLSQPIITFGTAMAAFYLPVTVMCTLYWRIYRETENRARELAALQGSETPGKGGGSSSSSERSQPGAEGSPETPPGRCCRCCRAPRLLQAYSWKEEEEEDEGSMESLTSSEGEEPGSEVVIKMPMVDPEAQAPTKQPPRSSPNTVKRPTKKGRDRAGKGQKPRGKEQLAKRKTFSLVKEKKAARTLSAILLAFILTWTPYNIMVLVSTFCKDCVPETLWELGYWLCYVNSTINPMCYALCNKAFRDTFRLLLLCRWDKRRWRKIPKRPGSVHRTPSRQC
# Chain of D(2) dopamine receptor (Homo sapiens) (P14416 whole entry, looked up): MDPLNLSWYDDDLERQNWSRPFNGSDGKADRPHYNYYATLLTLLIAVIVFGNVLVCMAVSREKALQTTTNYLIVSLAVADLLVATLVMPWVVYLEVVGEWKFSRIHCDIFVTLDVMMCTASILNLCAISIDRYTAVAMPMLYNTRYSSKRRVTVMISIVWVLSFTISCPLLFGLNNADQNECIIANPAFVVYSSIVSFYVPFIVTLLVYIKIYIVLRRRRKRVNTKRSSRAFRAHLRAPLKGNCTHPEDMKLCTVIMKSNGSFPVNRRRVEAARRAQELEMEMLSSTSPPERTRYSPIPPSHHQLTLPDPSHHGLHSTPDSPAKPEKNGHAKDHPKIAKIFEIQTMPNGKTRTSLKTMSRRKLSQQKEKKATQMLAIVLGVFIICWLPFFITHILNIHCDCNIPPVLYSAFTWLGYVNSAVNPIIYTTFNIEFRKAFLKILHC
Compound,Potency [1],Potency [2],Potency [3],outcome [4],outcome [5],Potency [6],Potency [7],Potency [8],Potency [9],Potency [10],Potency [11],Potency [12],Potency [13],Potency [14],Potency [15],Potency [16],Potency [17],Potency [18],Potency [19],Potency [20]
Clc1ccc2n[nH]nc2c1,inactive,inactive,inactive,inactive,inactive,28.9 µM (active),inactive,inactive,inactive,inactive,inactive,inactive,inactive,inactive,inactive,inactive,inactive,inactive,,
Cc1cc(C(C)(C)C)c(O)c(C)c1CC1=NCCN1,inactive,inactive,inactive,inactive,inactive,inactive,inactive,inactive,inactive,inactive,,,,,inactive,inactive,inactive,inactive,inactive,
CCC(C)COC(=O)CC(C)C (stereo not drawn),inactive,inactive,inactive,inactive,inactive,inactive,inactive,inactive,inactive,inactive,inactive,inactive,inactive,,,inactive,inactive,inactive,,
C/C(=C\C(C)CC(C)CC(C)C)C1CC(=O)OC1=O (stereo not drawn),inactive,inactive,inactive,inactive,inactive,inactive,inactive,inactive,inactive,inactive,inactive,inactive,inactive,inactive,inactive,inactive,inactive,inactive,,
CC(=O)Nc1ccn(C2COC(COC(=O)c3ccccc3)O2)c(=O)n1 (stereo not drawn),inactive,inactive,inactive,inactive,inactive,inactive,inactive,inactive,inactive,inactive,inactive,inactive,inactive,inactive,,,inactive,inactive,,
CCCC1CCCC(=O)O1 (stereo not drawn),inactive,inactive,inactive,inactive,inactive,inactive,inactive,inactive,inactive,inactive,inactive,inactive,inactive,inactive,,inactive,inactive,inactive,,
N#C[C@@H]1CC(F)(F)CN1C(=O)CNC1CC2CCC(C1)N2c1ncccn1 (stereo partly drawn),inactive,inactive,inactive,inactive,inactive,inactive,inactive,inactive,inactive,inactive,inactive,inactive,,inactive,inactive,inactive,inactive,inactive,,inactive
O=c1[nH]cnc2ccccc12,inactive,0.0631 µM (active),inactive,inactive,inactive,inactive,inactive,inactive,inactive,inactive,inactive,inactive,,inactive,inactive,inactive,inactive,inactive,,
Cc1ccc(-n2nc(C(C)(C)C)cc2NC(=O)Nc2ccc(OCCN3CCOCC3)c3ccccc23)cc1,inactive,inactive,inactive,inactive,inactive,inactive,inactive,inactive,inactive,inactive,inactive,inactive,inactive,inactive,,,inactive,inactive,,
N#Cc1ccc(C/C(=N/NC(=O)Nc2ccc(OC(F)(F)F)cc2)c2cccc(C(F)(F)F)c2)cc1,inactive,inactive,inactive,inactive,inactive,inactive,inactive,inactive,inactive,inactive,inactive,inactive,inactive,inactive,,inactive,inactive,inactive,,inactive
O=C(CCc1ccc(O)cc1)c1c(O)cc(O)cc1O,inactive,70.1 µM (active),inactive,inactive,inactive,inactive,inactive,inactive,inactive,inactive,38.4 µM (active),inactive,inactive,inactive,,inactive,,inactive,,
C=CC(C)(O)CCCC(C)CCCC(C)CCCC(C)C (stereo not drawn),inactive,inactive,inactive,inactive,inactive,inactive,inactive,inactive,inactive,inactive,inactive,,inactive,inactive,inactive,inactive,,inactive,,inactive
CCC(CC)(CC(=O)Nc1cccc(/C=C/c2nc(C3CCC3)cs2)c1)C(=O)O,inactive,inactive,inactive,inactive,inactive,inactive,inactive,inactive,inactive,inactive,inactive,inactive,inactive,inactive,,inactive,inactive,,,
CCOC(=O)CC(C)O (stereo not drawn),inactive,inactive,inactive,inactive,inactive,inactive,inactive,inactive,inactive,inactive,inactive,inactive,inactive,inactive,,inactive,inactive,inactive,,inactive
O=C(O)Cc1ccc2c(c1)C(=O)c1ccccc1CO2,inactive,inactive,inactive,inactive,inactive,inactive,inactive,inactive,inactive,inactive,inactive,inactive,inactive,inactive,,inactive,inactive,inactive,,
